# In the OligoGym collection:
# Biological target: P2RY8
# Assay: pooled miR-30 sensor sort-seq; sequence = guide strand
# Details: shRNA
# Further: reference of the scale not given here.
row,Sequence,sensor-assay potency score (higher = more potent)
1,TTGAGGACGTCGAAGCAGGTGA,-0.556
2,TTTTCCATCTTAAAACATGTGT,-0.223
3,TCAACCAGTGAACAGACTGAGT,-1.22
4,TTTCACTCAAAGCTCAACCAGT,0.0389
5,TTCAGCTTTGGAACAGTCTAGA,-0.295
6,TTGATCATGAAGATGACCGACG,-0.289
7,TACTGTGAAGATGCTACTCTGA,-0.29
8,TACACGTGGTAGTAGCTCTTGC,-0.559
9,TGGAACAGTCTAGAGAAGCAGG,-1.38
10,TTCATTACTAAACCATCTCTGT,-0.448
11,TTGCTTTCTAGGGTTCAGCTTT,-0.874

# Biological target: P4HA2
# Assay: as above
# Details: shRNA
row,Sequence,sensor-assay potency score (higher = more potent)
1,TTGTACCAGAACACAGCTGTAC,-0.305
2,TTGCAACCTGTAACAATTCTGC,-0.407
3,TTCTACATCACTCATGTAGTTA,-0.685
4,TAATCTTGGAAAGCTTGGCTTC,-0.909
5,TTAAGAAACGTCGCTAACCTAT,-0.763
6,TTGCCTGGTACTTGGTTCCTGG,-0.843
7,TTAGGTTTTGCGATCTCCTTGA,0.73
8,TTAACGTTTTTTCTCTCTCTTC,-0.749
9,TTTAGGTTTTGCGATCTCCTTG,-0.309
10,TATCTCGTCCTCATCAGTGGGG,0.413
11,TTATTGGAGACCCACTTGCAGC,-1.45
12,TAGACAGCTAACTCTGCTGCAG,-0.415

# Biological target: P4HB
# Assay: as above
# Details: shRNA
row,Sequence,sensor-assay potency score (higher = more potent)
1,TTTCTGATCATCGTCTTCCTCC,0.0481
2,TTGGAGAACACGTCACTGTTGG,0.0264
3,TTCACCTCCAAAAATCTTCGGG,0.109
4,TATTTGGAGAACACGTCACTGT,-0.00902
5,TTGCAGTGACCACACCATGGGG,-1.18
6,TTGTAATCAATGACCGTCCTGT,0.492
7,TTGGCAGTCGAGTCCATCTTGG,-1.06
8,TTTGATAAAGTCCAGCAGGTTC,-0.96
9,TAGAACTCCACAAAGACGTTTT,-0.145
10,TTGACAGGCTGCTTGTCCCAGT,-0.656
11,TTCCTGAAGAACTTGATGGTGG,0.134
12,TTTCTTAAAACCATCCAGCGTG,-0.457

# Biological target: PAFAH1B2
# Assay: as above
# Details: shRNA
row,Sequence,sensor-assay potency score (higher = more potent)
1,TTTCGTGGTTATTTGTTCCTAC,0.14
2,ATGAATTTAAACAACAATCTTC,-0.0238
3,TGTGCTGAGACATCCATCGGTC,-0.024
